Measured values: PubChem BioAssay (Tox21)
Values without a mark were called inactive. Inconclusive results are not listed. A call without a number means that no potency is given here. Calls of active or inactive are those of the source. Unless noted, calls come from the whole dose curve; as a rule, active = well fitted curve in the direction sought with a large enough effect in the repeat runs; inconclusive = weak or mixed curves; inactive = no such curve, though single readings can be large; an effect the other way counts as inactive or inconclusive.

Assays:
[1] = qHTS assay to identify small molecule agonists of the estrogen related receptor (ERR) signaling pathway from Tox21 library (AID 1224849; calls by dose curve; note: nearly all actives have a fitted effect of over 15% in size)
In short: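 ERR reporter cell line (NTP) seeded, rested 6 h at 37 C/5% CO2, then pinned with Tox21 compounds in DMSO. After 18 h at 37 C, ONE-Glo luciferase luminescence was read following 30 min at room temperature.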

[2] = qHTS RealTime-Glo MT Cell Viability Assay in HepG2 cells - 24 hour (AID 1224867); note: nearly all actives have a fitted effect of over 50% in size
In short: (§1)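 Compound treatment began 5 h after plating HepG2 cells (600/well) with NanoLuc luciferase and prosubstrate. Plates stayed at 37 C for 40 h; luminescence was captured at six time points, 0 h through 40 h.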

[3] = qHTS RealTime-Glo MT Cell Viability Assay in HEK293 cells - 32 hour (AID 1224868); note: nearly all actives have a fitted effect of over 50% in size; note: potency is the fitted concentration of half-maximal effect
In short: (§2)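 Quantitative high-throughput screen of the Tox21 10K library in HEK293: cells and RealTime-Glo reagents plated together, compound added at 5 h, luminescence monitored through 40 h at 37 C.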

[4] = A CellTox Green Cytotoxicity Assay to monitor cytotoxicity in HEK293 cells - 0 hour (AID 1224869); note: nearly all actives have a fitted effect of over 50% in size
In short: (§3)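 HEK293 cells premixed with CellTox Green dye were seeded at 600 cells/well and left 5 h at 37 C/5% CO2 before pin transfer of 23 nL compound in DMSO. Fluorescence from dye bound to dead-cell DNA was read during 40 h treatment.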

[5] = qHTS RealTime-Glo MT Cell Viability Assay in HepG2 cells - 40 hour (AID 1224870); note: nearly all actives have a fitted effect of over 50% in size
In short: (§4)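 Real-time viability: cells seeded at 600 per well together with NanoLuc and cell-permeant prosubstrate, compounds added after 5 h incubation. Luminescence tracked at 0, 8, 16, 24, 32 and 40 h of exposure.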

[6] = A CellTox Green Cytotoxicity Assay to monitor cytotoxicity in HEK293 cells - 40 hour (AID 1224871); note: nearly all actives have a fitted effect of over 45% in size
In short: as §3

[7] = qHTS RealTime-Glo MT Cell Viability Assay in HEK293 cells - 16 hour (AID 1224872); note: nearly all actives have a fitted effect of over 50% in size; note: potency is the fitted concentration of half-maximal effect
In short: as §2

[8] = qHTS RealTime-Glo MT Cell Viability Assay in HepG2 cells - 8 hour (AID 1224873); note: nearly all actives have a fitted effect of over 55% in size
In short: as §4

[9] = qHTS RealTime-Glo MT Cell Viability Assay in HEK293 cells - 40 hour (AID 1224874); conditions: RealTime-Glo luminescence; max response: hits give low values; note: nearly all actives have a fitted effect of over 50% in size; note: potency is the fitted concentration of half-maximal effect
In short: (§5)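 HEK293 cells mixed with RealTime-Glo reagents (NanoLuc plus cell-permeant prosubstrate) at 600 cells/well, preincubated 5 h at 37 C/5% CO2, then given 23 nL compound in DMSO. Nonlytic luminescence from viable cells was read at 0, 8, 16, 24, 32 and 40 h.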

[10] = A CellTox Green Cytotoxicity Assay to monitor cytotoxicity in HepG2 cells - 16 hour (AID 1224876); note: nearly all actives have a fitted effect of over 45% in size
In short: (§6)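 HepG2 cells were seeded together with the CellTox Green dye at 600 cells/well, left 5 h at 37 C/5% CO2, then given compounds in DMSO. Fluorescence from dye bound to dead-cell DNA was read repeatedly over 40 h of treatment at 37 C.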

[11] = qHTS RealTime-Glo MT Cell Viability Assay in HepG2 cells - 32 hour (AID 1224877); note: nearly all actives have a fitted effect of over 55% in size
In short: as §1

[12] = A CellTox Green Cytotoxicity Assay to monitor cytotoxicity in HepG2 cells - 24 hour (AID 1224878); note: nearly all actives have a fitted effect of over 45% in size
In short: as §6

[13] = A CellTox Green Cytotoxicity Assay to monitor cytotoxicity in HepG2 cells - 40 hour (AID 1224879); note: nearly all actives have a fitted effect of over 40% in size
In short: as §6

[14] = qHTS RealTime-Glo MT Cell Viability Assay in HEK293 cells - 0 hour (AID 1224880); note: top concentration of the series differs between compounds; nearly all actives have a fitted effect of over 45% in size
In short: as §5

[15] = A CellTox Green Cytotoxicity Assay to monitor cytotoxicity in HEK293 cells - 32 hour (AID 1224881); note: nearly all actives have a fitted effect of over 40% in size
In short: as §3

[16] = A CellTox Green Cytotoxicity Assay to monitor cytotoxicity in HepG2 cells - 0 hour (AID 1224882); note: nearly all actives have a fitted effect of over 35% in size
In short: as §6

[17] = A CellTox Green Cytotoxicity Assay to monitor cytotoxicity in HepG2 cells - 32 hour (AID 1224883); note: nearly all actives have a fitted effect of over 50% in size
In short: as §6

[18] = qHTS RealTime-Glo MT Cell Viability Assay in HepG2 cells - 16 hour (AID 1224885); note: nearly all actives have a fitted effect of over 50% in size
In short: as §1

[19] = A CellTox Green Cytotoxicity Assay to monitor cytotoxicity in HEK293 cells - 24 hour (AID 1224875)
In short: as §3

[20] = A CellTox Green Cytotoxicity Assay to monitor cytotoxicity in HEK293 cells - 8 hour (AID 1224884); note: nearly all actives have a fitted effect of over 35% in size
In short: as §3

With `C=CCOCC(CO)(COCC=C)COCC=C` as the compound, how does the outcome [1] read?
The outcome was “inactive”.

What about the outcome [2] of the same compound?
The outcome was “inactive”.

And the Potency [3]?
Its Potency is “inactive”.

And the Potency [4]?
Its Potency is “inactive”.

What about the outcome [5] of the same compound?
The outcome was “inactive”.

What about the Potency [6] of the same compound?
The Potency was “inactive”.

What about the Potency [7] of the same compound?
Its Potency is “inactive”.

What about the outcome [8] of the same compound?
The outcome was “inactive”.

And the max response [9]?
Its max response is 0.319%.

What about the Potency [10] of the same compound?
The Potency was “inactive”.

And the outcome [11]?
The outcome was “inactive”.

What about the Potency [12] of the same compound?
Its Potency is “inactive”.

What about the Potency [13] of the same compound?
The Potency was “inactive”.

And the outcome [14]?
Its outcome is “inactive”.

And the Potency [15]?
The Potency was “inactive”.

And the Potency [16]?
Its Potency is “inactive”.

And the Potency [17]?
Its Potency is “inactive”.

What about the outcome [18] of the same compound?
The outcome was “inactive”.

Which outcome [1] does the source give for `O=CN1CCOCC1` here?
The outcome was “inactive”.

And the outcome [2]?
The outcome was “inactive”.

What about the Potency [3] of the same compound?
The Potency was “inactive”.

And the Potency [4]?
The Potency was “inactive”.

And the outcome [5]?
The outcome was “inactive”.

And the Potency [6]?
The Potency was “inactive”.

What about the Potency [7] of the same compound?
Its Potency is “inactive”.

And the outcome [8]?
The outcome was “inactive”.

And the max response [9]?
Its max response is 10.7%.

And the Potency [19]?
Its Potency is “inactive”.

And the Potency [10]?
The Potency was “inactive”.

And the outcome [11]?
The outcome was “inactive”.

And the Potency [12]?
The Potency was “inactive”.

What about the Potency [13] of the same compound?
The Potency was “inactive”.

And the outcome [14]?
Its outcome is “inactive”.

And the Potency [15]?
The Potency was “inactive”.

And the Potency [16]?
Its Potency is “inactive”.

And the Potency [17]?
Its Potency is “inactive”.

What about the Potency [20] of the same compound?
The Potency was “inactive”.

What about the outcome [18] of the same compound?
The outcome was “inactive”.

With `CC1CCC(C(C)(C)S)C(=O)C1` (stereo unspecified) as the compound, how does the outcome [1] read?
The outcome was “inactive”.

And the outcome [2]?
The outcome was “inactive”.

And the Potency [3]?
The Potency was 3.09 µM (active).

What about the Potency [4] of the same compound?
The Potency was “inactive”.

What about the outcome [5] of the same compound?
The outcome was “inactive”.

What about the Potency [6] of the same compound?
Its Potency is “inactive”.

What about the Potency [7] of the same compound?
Its Potency is 6.92 µM (active).

What about the outcome [8] of the same compound?
The outcome was “inactive”.

What about the Potency [9] of the same compound?
The Potency was 3.09 µM (active).

What about the Potency [19] of the same compound?
The Potency was “inactive”.

And the Potency [10]?
The Potency was “inactive”.

What about the outcome [11] of the same compound?
Its outcome is “inactive”.

What about the Potency [12] of the same compound?
The Potency was “inactive”.

And the Potency [13]?
The Potency was “inactive”.

And the outcome [14]?
The outcome was “inactive”.

And the Potency [15]?
The Potency was “inactive”.

And the Potency [16]?
The Potency was “inactive”.

And the Potency [17]?
Its Potency is “inactive”.

What about the Potency [20] of the same compound?
Its Potency is “inactive”.

What about the outcome [18] of the same compound?
The outcome was “inactive”.

Which results are given for `CC(C)C(=O)Nc1cccc(C(F)(F)F)c1`?
outcome [1]: inactive; outcome [2]: inactive; Potency [3]: inactive; Potency [4]: inactive; outcome [5]: inactive; Potency [6]: inactive; Potency [7]: inactive; outcome [8]: inactive; max response [9]: -2.33%; Potency [19]: inactive; Potency [10]: inactive; outcome [11]: inactive; Potency [12]: inactive; Potency [13]: inactive; outcome [14]: inactive; Potency [15]: inactive; Potency [16]: inactive; Potency [17]: inactive; Potency [20]: inactive; outcome [18]: inactive

For `C=C(C)C(=O)OC`, which outcome [1] is on record?
The outcome was “inactive”.

And the outcome [2]?
The outcome was “inactive”.

And the Potency [3]?
The Potency was “inactive”.

What about the Potency [4] of the same compound?
The Potency was “inactive”.

What about the outcome [5] of the same compound?
The outcome was “inactive”.

What about the Potency [6] of the same compound?
Its Potency is “inactive”.

What about the Potency [7] of the same compound?
Its Potency is “inactive”.

And the outcome [8]?
The outcome was “inactive”.

What about the max response [9] of the same compound?
The max response was -13.6%.

And the Potency [10]?
The Potency was “inactive”.

And the outcome [11]?
Its outcome is “inactive”.

What about the Potency [12] of the same compound?
Its Potency is “inactive”.

What about the Potency [13] of the same compound?
The Potency was “inactive”.

What about the outcome [14] of the same compound?
The outcome was “inactive”.

And the Potency [15]?
The Potency was “inactive”.

What about the Potency [16] of the same compound?
Its Potency is “inactive”.

And the Potency [17]?
The Potency was “inactive”.

And the outcome [18]?
The outcome was “inactive”.

With `CCCCCC1CCCC(=O)O1` (stereo unspecified) as the compound, how does the outcome [1] read?
The outcome was “inactive”.

What about the outcome [2] of the same compound?
The outcome was “inactive”.

What about the Potency [3] of the same compound?
The Potency was “inactive”.

And the Potency [4]?
The Potency was “inactive”.

And the outcome [5]?
Its outcome is “inactive”.

And the Potency [6]?
Its Potency is “inactive”.

What about the Potency [7] of the same compound?
The Potency was “inactive”.

What about the outcome [8] of the same compound?
Its outcome is “inactive”.

And the max response [9]?
Its max response is 7.32%.

What about the Potency [19] of the same compound?
The Potency was “inactive”.

And the Potency [10]?
Its Potency is “inactive”.

And the outcome [11]?
The outcome was “inactive”.

And the Potency [12]?
Its Potency is “inactive”.

What about the Potency [13] of the same compound?
The Potency was “inactive”.

What about the outcome [14] of the same compound?
The outcome was “inactive”.

What about the Potency [15] of the same compound?
Its Potency is “inactive”.

What about the Potency [16] of the same compound?
Its Potency is “inactive”.

And the Potency [17]?
The Potency was “inactive”.

What about the Potency [20] of the same compound?
Its Potency is “inactive”.

And the outcome [18]?
Its outcome is “inactive”.

Which outcome [1] does the source give for `CCCCCCCCC(=O)OCC` here?
The outcome was “inactive”.

And the outcome [2]?
The outcome was “inactive”.

And the Potency [3]?
Its Potency is “inactive”.

What about the Potency [4] of the same compound?
Its Potency is “inactive”.

And the outcome [5]?
Its outcome is “inactive”.

What about the Potency [6] of the same compound?
Its Potency is “inactive”.

And the Potency [7]?
The Potency was “inactive”.

And the outcome [8]?
Its outcome is “inactive”.

What about the max response [9] of the same compound?
The max response was 9.15%.

What about the Potency [19] of the same compound?
The Potency was “inactive”.

What about the Potency [10] of the same compound?
The Potency was “inactive”.

And the outcome [11]?
Its outcome is “inactive”.

And the Potency [12]?
Its Potency is “inactive”.

And the Potency [13]?
Its Potency is “inactive”.

What about the outcome [14] of the same compound?
The outcome was “inactive”.

What about the Potency [15] of the same compound?
Its Potency is “inactive”.

And the Potency [16]?
Its Potency is “inactive”.

And the Potency [17]?
The Potency was “inactive”.

And the Potency [20]?
Its Potency is “inactive”.

And the outcome [18]?
The outcome was “inactive”.
